Screening results deposited in PubChem BioAssay by Corson Lab, School of Medicine, Indiana University.
The sample as a whole holds a higher share of hits than the screen did.
FECH block: inhibitors of human ferrochelatase, primary screen, biochemical, purified FECH, Ni-mesoporphyrin absorbance; Ferrochelatase, mitochondrial (Homo sapiens), P22830; Ni-mesoporphyrin absorbance 550 nm; calls only at 10 µM (by protocol); hit rate 3.3% among 20,000; AID 1671448, 2021;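 active = enzyme reaction rate more than 3 SD below the solvent-only control wells on the same plate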;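 note: lower slope than DMSO wells means FECH inhibition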
Target sequence (P22830 whole entry, looked up): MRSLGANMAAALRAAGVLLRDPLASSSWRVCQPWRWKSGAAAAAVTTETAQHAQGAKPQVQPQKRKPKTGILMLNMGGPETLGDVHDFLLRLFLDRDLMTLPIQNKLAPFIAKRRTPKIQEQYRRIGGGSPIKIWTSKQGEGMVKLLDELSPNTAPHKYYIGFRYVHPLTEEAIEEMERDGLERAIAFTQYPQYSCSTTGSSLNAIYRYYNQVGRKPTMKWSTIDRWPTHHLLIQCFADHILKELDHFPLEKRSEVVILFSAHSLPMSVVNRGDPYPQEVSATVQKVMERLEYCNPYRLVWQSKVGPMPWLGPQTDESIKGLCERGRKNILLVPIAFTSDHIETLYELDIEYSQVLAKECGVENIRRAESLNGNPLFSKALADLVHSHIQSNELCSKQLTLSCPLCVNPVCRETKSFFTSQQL
* = called active by the depositor; i = inactive; + = active, no number.

SMILES	FECH block
O=C(NCc1ccccn1)c1nc[nH]c1C(=O)NCc1cccnc1	+
COc1ccccc1NC(=O)C1CCCN1S(=O)(=O)c1cc2c(cc1C)NC(=O)CO2 (stereo not given)	i
O=C(CN1C(=O)CNC1=O)NCc1cccnc1N1CCc2ccccc2C1	i
COc1cccc(Cn2c(CNC(=O)c3cccc(OC)c3)nc3cccnc32)c1	i
CCOc1ccc(S(=O)(=O)Nc2cnc(N(CC(C)C)CC(C)C)c(C(=O)O)c2)cc1	i
Cc1ccc(C)c(CN2CCCN(CC(=O)NC3CCCC3)S2(=O)=O)c1	i
COCCn1c(CNS(=O)(=O)c2ccc(CC(C)C)cc2)nc2cccnc21	+
Cc1occc1C(=O)N1CCNCC1C(=O)NCc1ccccn1 (stereo not given)	i
COc1ccccc1NC(=O)CN1C(=O)CN(C)C(=O)c2ccccc21	i
Cc1cc(NC(=O)CCC2CC2)n(C2CCCCC2)n1	i
CCc1ccc(NCc2nc3nc4c(c(=O)n3[nH]2)CCC4)cc1	+
COc1cccc(-c2nc(CSc3nc(-c4ccccc4)cc(=O)[nH]3)c(C)o2)c1OC	i
CN(CCC(C)(C)O)Cc1cccc(Cl)c1F	+
Cc1cccc(CN(C)Cc2cn[nH]c2-c2ccc(F)cc2)c1O	i
CN(CC1(CO)CCCC1)c1ccnc(C(=O)NCc2cccnc2)c1	i
CC(C)(C)c1ccc(-c2nc3nc(CNc4ccccc4)cc(=O)n3[nH]2)cc1	+
O=C(c1cccc2cccnc12)N1CCn2cncc2C1	i
CCc1c(C(=O)N(C)Cc2noc(C3CCC3)n2)[nH]c2ccccc12	i
Cc1ccc2[nH]c(CN3CCCC3c3cc(C(C)C)on3)nc2c1C (stereo not given)	i
Cc1ccc(S(=O)(=O)N(Cc2nc3nc(C)cc(C)n3n2)c2ccc(Cl)cc2)cc1	+
O=c1c(NCc2ccco2)c(-c2ccc3c(c2)CCCC3)c1=O	i
COc1ccc(OC)c(S(=O)(=O)NCCn2c(-c3ccccc3)nc3cccnc32)c1	i
Cc1cc(C(F)(F)F)n(-c2nc(C(=O)N3CC[C@H](O)[C@@H](O)C3)cs2)n1	i
c1cnc2c(c1)nc(-c1ccncc1)n2CCN1CCNCC1	i
O=C(NCCN1CCCCC1)C1CCCN1C(=O)C1CCCCC1 (stereo not given)	i
SMILES	FECH block
COc1ccc(NC(=O)CSc2cc(N3CCCCC3)ncn2)cc1	i
COc1cc(OC)c(-c2nccn2CCc2ncc[nH]2)cc1OC	i
Cc1cnc(NCc2ccccc2-n2ccnc2)nc1N(C)C	i
CCCc1c(C)nc2ncnn2c1Sc1ccc(NC(=O)c2ccc(OC)cc2)cc1	i
O=C(NC[C@@H]1CCNC[C@H]1O)c1ccc[nH]c1=O	i
O=c1cc(CN2CCCC2)nc2nc(NCc3ccc(F)cc3)[nH]n12	i
Cc1cc(C)n2nc(CN(C(=O)c3ccc(C(C)(C)C)cc3)c3cccc(Cl)c3)nc2n1	i
CCOc1cc2c(cc1CN1CCC3(CC1)CNC(=O)C3)CCC2	i
Cc1ccc(CN2CCCN(CC(=O)Nc3ccc(C)cc3Cl)S2(=O)=O)cc1	i
CC1CNC(=O)CCN1Cc1ccc(CN(C)S(C)(=O)=O)o1 (stereo not given)	i
COc1nc2c(cc1CNC(=O)CCc1cccnc1)C(=O)N(C1CCCC1)C2	i
CSCc1nc(CNC(=O)c2ccc3[nH]c(=O)[nH]c3c2)cs1	i
Cc1ccc(OCC(=O)Nc2cc(N3CCCS3(=O)=O)ccc2C)cc1	i
CCCc1cc(Sc2ccc(NC(=O)c3ccc(OC)c(OC)c3)cc2)n2ncnc2n1	i
CC[C@H]1CN(C(=O)C23C[C@H]4C[C@@H](C2)CC(n2cncn2)(C4)C3)CC[C@@]1(C)O	i
Nc1ccc(S(=O)(=O)N2CCN(c3ccc(F)cc3)CC2)cc1S(N)(=O)=O	+
CCCNC(=O)c1[nH]cnc1C(=O)NC1CCCCNC1=O (stereo not given)	i
CCN1CCN(Cc2cc(=O)n3[nH]c(-c4ccc(C(C)(C)C)cc4)nc3n2)CC1	i
CC1CCCCN1CCNC(=O)CC1CCN(S(=O)(=O)c2ccccc2)CC1 (stereo not given)	i
CCOc1ccc(CNC(=O)C2CCCN2S(=O)(=O)c2ccc3c(c2)CCCC(=O)N3)cc1 (stereo not given)	i
Cc1nc2ncccn2c1C(=O)N1CCCN(CC2CC2)C(C(C)C)C1 (stereo not given)	i
COc1ccc(CNc2nc3nc(CN4CCN(c5ccccc5)CC4)cc(=O)n3[nH]2)cc1	i
NC(=O)[C@H](Cc1ccccc1)N1Cc2ncccc2C1=O	+
CCc1nnc(CNC(=O)c2cccc(CC3CCNCC3)c2)s1	i
O=c1cc(CN2CCc3ccccc3C2)nc2nc(NCc3ccc(Cl)cc3)[nH]n12	+
SMILES	FECH block
Cc1ccc(C)c(NC(=O)CCNC(=O)c2cc(-c3ccccc3)nn2C)c1	i
CCCc1c(C)nc2ncnn2c1Sc1ccc(NC(=O)Nc2ccc(OC)c(OC)c2)cc1	i
CCN1C(SCC(=O)NCc2ccc(C)cc2)=NS(=O)(=O)c2ccccc21	+
COc1ccc(CNc2nc3nc(CNc4ccccc4C)cc(=O)n3[nH]2)cc1	i
Oc1cc(-c2cccnc2)cc2c1OCCN(CCn1ccnc1)C2	i
Cc1noc(C)c1CN(C)Cc1cn[nH]c1C(=O)O	i
CCn1c(C2CCN(C(=O)CCSc3nnc(C)s3)CC2)n[nH]c1=O	i
CCN(CC)S(=O)(=O)N1CCC(C(=O)Nc2ccc3sc(NC(=O)C(C)C)nc3c2)CC1	i
COCCNC(=O)CN1c2ccc(Br)cc2-c2ccccc2S1(=O)=O	+
COc1ccc(NC(=O)CN2c3ccc(Br)cc3-c3ccccc3S2(=O)=O)cc1	i
O=S(=O)(NCc1nc2cccnc2n1C1CC1)c1ccc(Cl)cc1	i
CCOC(=O)c1cc2ccsc2n1CC(=O)Nc1ccccc1C(=O)OC	i
CN(Cc1ccccc1)c1ncccc1CNC(=O)c1ccon1	i
COC(C)c1ccc(-c2cc(C(=O)O)cc(S(=O)(=O)N3CCOCC3)c2)cc1 (stereo not given)	i
CCCCNc1nc(Nc2cccc(OC)c2)c2cnn(-c3ccccc3)c2n1	i
Cc1ccccc1-c1nc2nc(CN3CCOCC3)cc(=O)n2[nH]1	i
Cc1cc(C)n2nc(CN(c3ccc(Cl)cc3)S(=O)(=O)c3ccccc3)nc2n1	+
COc1ccc(CN2CCCN(CC(=O)Nc3ccc(OC)cc3)S2(=O)=O)cc1	i
Cc1ccc(C(C)NC(=O)CN2CCC(O)(CN3CCCC3)CC2)cc1 (stereo not given)	+
Cc1cccc(N(Cc2nc3nc(C)cc(C)n3n2)C(=O)C(C)(C)C)c1	i
Cc1ccc(NC(=O)CN2CCN(Cc3ccccc3)S2(=O)=O)cc1	i
CCOC(=O)CCc1c(C)nc2nc(CNc3ccc(Cl)cc3)[nH]n2c1=O	+
Cc1ccc(NC(=O)CN2CCCN(Cc3ccc(Cl)cc3)S2(=O)=O)c(C)c1	i
CCCCNc1nc(Nc2cccc(F)c2)c2cnn(-c3ccccc3)c2n1	i
